From PubChem
This is one part of a sample in which hits are shown more often than they occur.
Pf apPOL inh: Pf-apPOL DNA polymerase inhibition; Recombinant Pf-apPOL, molecular beacon fluorescence, 1.5 h; inhibition, % at 10 µM; 210,000 tested, 0.25% active
mHTT-CaM PPI inh: mHTT-calmodulin interaction abrogation; AlphaScreen His-mHTT/GST-CaM binding, luminescence; inhibition, % at 15 µM; 190,000 tested, 3.6% active; AID 1671202;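 also: 0% = both proteins with DMSO and 100% = one protein alone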
Starred values were filed as active, the others as inactive; i = inactive; x = no result given. Rule as the data show it: active = inhibition above about 50%; inactive = the rest.

SMILES	Pf apPOL inh	mHTT-CaM PPI inh
COc1ccc(S(=O)(=O)NCc2ccc(F)cc2)cc1OC	68*	-1
CC(=O)NC(c1ccccc1Cl)c1cc([N+](=O)[O-])c2cccnc2c1O (stereo unspecified)	1	100*
O=C(NCc1ccccc1)C1CCCN(C(=O)c2ccccc2F)C1 (stereo unspecified)	10	29
Cc1ccc(NC(=O)C2(c3ccccc3)CCOCC2)cc1	-5	-2
CCC(=O)NCCc1csc(C2CCCN(C(=O)CC)C2)n1 (stereo unspecified)	-3	-10
Cc1nnc(NC(=O)c2csc(-c3cnccn3)n2)s1	47	-12
O=C(CN(C1CCCCC1)S(=O)(=O)c1ccccc1)N1CCN(c2ccc(F)cc2)CC1	-5	60*
COc1cccc(C(=O)N2CCc3c(nc4cc(-c5ccccc5)[nH]n4c3=O)C2)c1OC	5	66*
COc1cc(-c2csc(C)n2)ccc1O	0	-4
CCCCC(=O)Oc1cc(C)[nH]c(=O)c1[N+](=O)[O-]	2	-4
O=C1c2[nH]nc(-c3ccccc3)c2C(c2cccc([N+](=O)[O-])c2)N1c1ccccc1 (stereo unspecified)	28	28
Cc1c(Cl)cccc1NC(=O)N1CCC(n2cnc3ccc(F)cc3c2=O)CC1	-5	1
O=C(Nc1ccccc1Cl)N1CCC2(CC1)OCCS2	-6	-14
O=C(Nc1ccccc1)N1CCc2[nH]cnc2C1c1ccncc1 (stereo unspecified)	1	1
S=c1[nH]nc(C2CCCCC2)n1/N=C\C=C\c1ccco1	x	i
COc1ccc(-c2c(C)[nH]n3c(=O)cc(-c4ccc([N+](=O)[O-])cc4)nc23)cc1	-3	53*
COc1ccc(S(=O)(=O)NC(Cc2ccc(Cl)cc2)C(=O)O)cc1 (stereo unspecified)	-21	0
COc1ccccc1-c1nc(C2CCN(C(=O)c3cccc(F)c3)CC2)no1	0	13
O=C1C(c2ccccc2)=C(c2ccccc2)c2ccccc21	-1	41
CC(C(=O)Nc1ccccn1)N1C(=O)C2C3C=CC(C3)C2C1=O (stereo unspecified)	2	3
COc1ccc(NC(=O)C2CCCN(c3cn[nH]c(=O)c3)C2)cc1OC (stereo unspecified)	8	7
CC1Cc2ccccc2N1C(=O)c1ccc(Cl)cc1 (stereo unspecified)	2	-39
COc1ccc(-c2nc3n(n2)C(c2ccccc2)C2=C(CCCC2=O)N3)cc1OC (stereo unspecified)	0	60*
CC(C)C1C(=O)N(Cc2cn(CCC3OCCO3)nn2)CCS(=O)(=O)N1Cc1ccc(-c2ccccc2)cc1 (stereo unspecified)	-15	44
N#CC1=C2NC(=O)c3c(sc4c3CCCCC4)N2C2=C(C(=O)CCC2)C1c1cccnc1 (stereo unspecified)	0	37
SMILES	Pf apPOL inh	mHTT-CaM PPI inh
COc1ccc(CNC(=O)c2cc(-c3cccnc3)nc3ccccc23)cc1	-7	70*
COc1ccccc1N(C)c1cc2c(c3c1ccn3C)C1CCC2O1 (stereo unspecified)	-2	67*
Brc1ccc(-c2cc3n(c2)CCn2cccc2-3)cc1	-9	84*
COc1ccc(Cl)cc1Nc1nc(-c2ccccn2)cs1	0	56*
O=C(Nc1c2c(nn1-c1ccc(F)cc1)CS(=O)C2)c1ccco1 (stereo unspecified)	-4	3
O=[N+]([O-])c1cc([N+](=O)[O-])c2cccnc2c1Nc1ccc(O)cc1	0	75*
Cc1cn2cc(-c3ccc([N+](=O)[O-])cc3)nc2s1	1	10
Cc1ccc(C)c(-c2csc(Nc3ncccn3)n2)c1	-7	2
Clc1cccc(Cl)c1CSc1nnc(-c2cnccn2)s1	-12	x
CCCCC1C(=O)N(c2ccccc2)N(c2ccccc2)C1=O	5	x
CC(C)=CCOc1ccc2c(=O)c(-c3ccccc3)c(C)oc2c1	6	-29
CN(C)c1ccc(C=C2SC(=O)N(CN3CCOCC3)C2=O)cc1	4	11
CC(=O)Nc1ccc(OCC(O)Cn2c3ccccc3c3ccccc32)cc1 (stereo unspecified)	-2	26
COc1ccc(Cl)cc1CN1CCN(c2ccc(N3C(=O)CC(C)C3=O)cc2[N+](=O)[O-])CC1 (stereo unspecified)	-17	73*
Cc1ccc(C(=O)N2CCC(CCNC(=O)CCc3ccccc3)CC2)cc1	-2	38
Cc1ccc(C(C)C)c(OCCCn2c(CO)nc3ccccc32)c1	-6	65*
OC(COc1ccc(C23CC4CC(CC(C4)C2)C3)cc1)CN1CCCCC1 (stereo unspecified)	4	100*
Cc1ccc(-c2cn3c(CC(=O)NCc4cccs4)csc3n2)cc1	-21	52*
O=C(Cc1csc(Nc2ncccn2)n1)NCc1cccs1	-2	-7
CN(CC(=O)NC1CCCC1)S(=O)(=O)c1ccc2[nH]c3c(c2c1)CCCC3	-6	18
COc1ccc2[nH]cc(CCNC(=O)CC3CCN(C(=O)C4CCCCC4)CC3)c2c1	-6	9
COc1ccc(-c2csc(Nc3ccc(C(=O)O)cc3)n2)cc1	2	15
O=S(=O)(NCC(O)Cn1c2ccccc2c2ccccc21)c1ccccc1 (stereo unspecified)	-1	30
O=[N+]([O-])c1ccc2c(c1)C1C=CCC1C(C1CC=CCC1)N2 (stereo unspecified)	x	39
